Assay results taken from PubChem BioAssay AID1063 (University of Pittsburgh Molecular Library Screening Center, 2008).
The whole screen tested about 200,000 compounds, of which about 18,000 (9%) were called active. The sample as a whole holds a higher share of actives than the screen did. Values without a mark were called inactive. No stated cut-off is given here; in the data, active means inhibition above about 50%; inactive means the rest.

Assay: Leishmania major promastigote growth inhibition, primary screen (AID 1063);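 further: promastigotes grown with compound for 44 hours at 28 °C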
Conditions: Leishmania major promastigotes, resazurin fluorescence viability; at 10 µM; stronger effect = higher value
With Cc1ccc(Nc2nc(-c3sc(NC(=O)c4ccccc4)nc3C)cs2)cc1 the inhibition was 15.7%.
With CC1COc2ccccc2N1C(=O)c1cccnc1Cl (stereo unspecified) the inhibition was -4%.
In the case of Cc1ccc(C(=O)O)cc1NC(=O)c1ccc(Cn2nc(C)c(Cl)c2C)o1, the inhibition is reported as -7.15%.
For Clc1ccc(-c2cc(C3CCNCC3)[nH]n2)c(Cl)c1, the inhibition was 94.3% (active).
In the case of O=C(O)CCn1c(SCc2cc(=O)n3ccccc3n2)nc2ccsc2c1=O, the inhibition is reported as -0.88%.
With COc1ccccc1NC(=S)NC(=O)C(C)C the inhibition was -0.07%.
COCn1c(COc2ccccc2)nc2ccccc21 gave an inhibition of 1.65%.
Work on COc1ccc(-c2csc(NC(=O)CCCc3cccs3)n2)cc1 yielded an inhibition of 10.5%.
In the case of COc1ccc(NC(=O)CSc2nc(C)cs2)cc1, the inhibition is reported as 8.18%.
Cc1ccc(S(=O)(=O)NCCN2CCOCC2)cc1C gave an inhibition of -7.43%.
COc1ccc(/C=N/NC(=O)c2ccccc2)cc1OS(=O)(=O)c1ccccc1 gave an inhibition of 4.68%.
With CCCCn1c(=O)c(C(C)=O)c(O)c2ccccc21 the inhibition was -2.04%.
In the case of CC(=O)c1ccc(NC(=O)C(C)N(C)CC(=O)Nc2ccccc2Cl)cc1 (stereo unspecified), the inhibition is reported as 12.8%.
Work on COc1cc(CC(=O)N/N=C/c2ccccc2)c([N+](=O)[O-])cc1OC yielded an inhibition of -0.35%.
In the case of COc1ccccc1N1CCN(C(=O)c2ccc(S(=O)(=O)N3CCCCC3)cc2)CC1, the inhibition is reported as 59.5% (active).
In the case of CCOc1ccc(NC(=O)CCC(=O)n2nc(C)cc2C)cc1, the inhibition is reported as -2.57%.
CC(=O)Nc1cc(C(=O)O)ccc1S(=O)(=O)c1ccc(Cl)cc1 showed an inhibition of -5.9%.
With O=C(CCc1ccccc1)Nc1ccc(NC(=O)C2CCCCC2)nc1 the inhibition was 6.33%.
Work on O=c1[nH]n(-c2ccc([N+](=O)[O-])cc2)c(=O)c2ccccc12 yielded an inhibition of -3.65%.
Molecule CN(C)C(=O)N1CCNCC1 has an inhibition of -4.41%.
With Cc1ccc(-c2cc(C(=O)N/N=C/C=C/c3ccco3)c3ccccc3n2)cc1C the inhibition was 55.7% (active).
N#CCC(=O)N/N=C/c1ccc(SCC(=O)Nc2ccccc2)o1 showed an inhibition of -1.51%.
For O=C(NCc1ccccc1)C1=C[C@@H](C2CCCCC2)C[C@@H](OCc2ccc(CO)cc2)O1, the inhibition was 50.2% (active).
Molecule CCOCC(=O)Nc1ncc(S(=O)(=O)c2ccc([N+](=O)[O-])cc2)s1 has an inhibition of 20.7%.
For COc1cccc(OCCCN2CCCCCC2)c1, the inhibition was 91.6% (active).
In the case of O=C(NCCCn1ccnc1)Nc1ccc(Cl)cc1Cl, the inhibition is reported as 0.73%.
With COC(=O)c1cc(NC(=O)c2cccnc2)ccc1N1CCOCC1 the inhibition was -4.83%.
Work on C/C=C/c1ccc(OCCOc2ccc(C=O)cc2OC)c(OC)c1 yielded an inhibition of -4.56%.
Molecule O=C(Nc1ccc(S(=O)(=O)N2CCCCC2)cc1)c1cnccn1 has an inhibition of -3.44%.
With O=C1CN(C(=O)COC(=O)c2cnc(Cl)c(Cl)c2)c2ccccc2N1 the inhibition was -5.42%.
For CC(=O)Nc1ccc(Nc2c([N+](=O)[O-])cc(S(C)(=O)=O)cc2[N+](=O)[O-])cc1, the inhibition was 10.8%.
For CC(C(=O)NC1CCCC1)N(c1ccc(Oc2ccccc2)cc1)S(C)(=O)=O (stereo unspecified), the inhibition was 29.4%.
In the case of O=C(COC(=O)c1c2c(nc3ccccc13)CCCC2)c1ccc(Br)s1, the inhibition is reported as 96.8% (active).
Work on O=C(/C=C/c1ccccc1[N+](=O)[O-])OC1CCCCC1=O (stereo unspecified) yielded an inhibition of -5.55%.
O=C(Nc1c2c(nc3ccccc13)CCCC2)c1ccccc1Br gave an inhibition of 6.31%.
CC1(C)CC(CCC(=O)Nc2ccccc2Cl)C(=O)O1 (stereo unspecified) showed an inhibition of -7.36%.
With Cc1ccsc1C(=O)N/N=C/c1ccc([N+](=O)[O-])cc1 the inhibition was -8.42%.
With Cc1cccc(-n2cc(CN3CCN(C(=O)c4ncn[nH]4)CC3)c(-c3cccc(F)c3)n2)c1 the inhibition was 89.9% (active).
For O=C(N/N=C/c1ccc2c(c1)OCO2)c1ccc(Cn2cc([N+](=O)[O-])cn2)o1, the inhibition was 87% (active).
For COc1cccc(NC(=O)c2nn(-c3ccc(OC)cc3OC)c(=O)c3ccccc23)c1, the inhibition was -3.79%.
In the case of COc1cccc(N(C(=O)C2COc3ccccc3O2)C(C(=O)NC2CCCCC2)c2ccc(O)cc2)c1 (stereo unspecified), the inhibition is reported as 98.3% (active).
Work on CN(C)c1ccc(C(=S)N2CCN(C(=S)Nc3ccc(Cl)cc3)CC2)cc1 yielded an inhibition of -3.85%.
CCOC(=O)N1CCN(C(=O)CSc2ccc(Cl)cc2)CC1 gave an inhibition of -6.22%.
In the case of Cc1cc2nc(C(F)(F)F)cc(-c3cccs3)n2n1, the inhibition is reported as 2.4%.
CN(C)S(=O)(=O)c1cccc(NC(=S)NCc2ccc3c(c2)OCO3)c1 showed an inhibition of -0.11%.
With CN1C(=O)/C(=C/c2ccc(C(=O)NC3CCCC3)cc2)Oc2ccccc21 the inhibition was -4.09%.
In the case of CN1CCN(c2ccc(S(=O)(=O)N3CCCCC3)cc2NC(=O)Cc2ccccc2F)CC1, the inhibition is reported as 67.6% (active).
CCO/C=C1\C(=O)N(c2ccc(OCC)cc2)C(=O)c2ccccc21 gave an inhibition of 0.41%.
Work on Cc1cccc(NC(=O)c2cccc(C(F)(F)F)c2)c1 yielded an inhibition of 13.2%.
With CCCCc1nc(NCCN)c(C#N)c2c1CSC(C)(C)C2 the inhibition was 100% (active).
COCCCNC(=S)NNC(=O)C(O)(c1ccccc1)c1ccccc1 gave an inhibition of -3.7%.
With CC(C)NC(=O)c1ccc(Cl)cc1Cl the inhibition was -4.71%.
CCc1nc2ccccc2c(C(=O)OC2CCCCC2=O)c1C (stereo unspecified) gave an inhibition of 7.85%.
Work on O=c1cc(O)c(-c2cccc(C(F)(F)F)c2)c(Cl)[nH]1 yielded an inhibition of 16.3%.
For COc1ccccc1N1CCN(CC(=O)NCCc2ccc(S(N)(=O)=O)cc2)CC1, the inhibition was -5.9%.
In the case of CCCOc1ccc(C2NC(=O)NC(c3ccccc3)=C2C(C)=O)cc1OCC (stereo unspecified), the inhibition is reported as 71.8% (active).
Molecule Cc1nc2ccccn2c1C(=O)NN=C1CCN(C)CC1 has an inhibition of 35.4%.
For CC(C)OC(=O)CN1C(=O)C(=O)c2ccccc21, the inhibition was 88% (active).
With O=C(OCC(=O)c1cccs1)c1ccc([N+](=O)[O-])o1 the inhibition was 13.5%.
O=C(CN1CCN(S(=O)(=O)c2ccc(F)cc2)CC1)Nc1ccccc1F showed an inhibition of 1.33%.
Molecule COC(=O)C1=C(N)Oc2cc(C)oc(=O)c2C1c1cccnc1 (stereo unspecified) has an inhibition of 42.3%.
For O=C(COC(=O)c1c2c(nc3ccccc13)/C(=C\c1cccs1)CCC2)Nc1ccccc1Cl, the inhibition was 27.8%.
Work on O=C(CSCC(=O)Nc1cccc([N+](=O)[O-])c1)Nc1ccccc1 yielded an inhibition of 4.18%.
Cn1cnc([N+](=O)[O-])c1Nc1ccccc1O showed an inhibition of -4.52%.
In the case of Cc1[nH]c2ccccc2c1C(=O)COC(=O)c1c(-c2ccccc2)noc1C, the inhibition is reported as 95.7% (active).
O=C(COc1cc(Cl)c(Cl)cc1Cl)NCCc1ccccn1 gave an inhibition of -5.85%.
In the case of S=c1[nH]nc(/C=C/c2ccccc2)o1, the inhibition is reported as -11.6%.
Cc1c(CCO)sc[n+]1CC(=O)OC12CC3CC(CC(C3)C1)C2 gave an inhibition of 30.7%.
Cc1ccc(Cn2c(NC(=O)c3ccco3)nc3ccccc32)cc1 gave an inhibition of 9.07%.
Molecule Cc1ccc(C(=O)NNC(=O)c2cccs2)cc1 has an inhibition of 5.96%.
COc1ccc(-n2cnc3cc(C(=O)NC4CCCC4)ccc32)cc1 showed an inhibition of 1.49%.
For OCCC1CN(Cc2ccc(Oc3ncccn3)cc2)CCN1CCc1ccccc1 (stereo unspecified), the inhibition was 59.6% (active).
Molecule O=C(Cn1ncc(N2CCCC2)c(Br)c1=O)c1ccc(Cl)cc1 has an inhibition of 1.31%.
For Cc1ccc(-c2noc(CN3CCN(Cc4ccccc4)CC3)n2)cc1, the inhibition was 52.1% (active).
For S=C1Nc2cc(Cl)ccc2Sc2ccccc21, the inhibition was -5.54%.
With CCOc1c(OC)cc(C2C(C#N)=C(N)Oc3n[nH]c(-c4ccncc4)c32)cc1OC (stereo unspecified) the inhibition was 6.78%.
Cc1ccc2nc3n(c(=O)c2c1)CCC3 showed an inhibition of -7.48%.
Work on CC1CN(/C=C/C(=O)C(F)(F)F)CC(C)O1 (stereo unspecified) yielded an inhibition of -1.49%.
In the case of Cc1ccc(-c2n[nH]c(=S)n2/N=C/c2cc3c(cc2[N+](=O)[O-])OCO3)cc1, the inhibition is reported as -0.37%.
For C=CCNc1nnc(SCC(=O)N2CCCCC2)c2ccccc12, the inhibition was 54.3% (active).
For Cc1ccc2[nH]c(=O)c(CN(CCCN(C)C)C(=O)Nc3cccc(Cl)c3)cc2c1, the inhibition was 93.2% (active).
CCOC(=O)c1ccc(NC(=O)CSc2ncccn2)cc1 showed an inhibition of 0.48%.
COc1ccc(NC(=O)CCN2CCCC2)c(OC)c1 gave an inhibition of -0.8%.
Molecule COc1ccc2cc(CCl)c(Cl)nc2c1 has an inhibition of 5.05%.
For COc1cccc(CC2(CO)CCCN(CC3=Cc4cc(OC)ccc4OC3)C2)c1 (stereo unspecified), the inhibition was -1.53%.
For COCCNC(=O)NC(=O)COC(=O)C1(c2ccc(Cl)cc2)CC1, the inhibition was -5.98%.
For CN1C(=O)/C(=N/OC(=O)c2ccccc2Br)c2ccccc21, the inhibition was -16.5%.
In the case of CCOC(=O)c1sc(C)c2c1NC(C)(c1cccc3ccccc13)NC2=O (stereo unspecified), the inhibition is reported as 97.3% (active).
For C/C(=N\Nc1nc2ccccc2[nH]1)c1cccs1, the inhibition was 77.2% (active).
With Cc1ccc(C(=O)NN(CCC#N)C2=NS(=O)(=O)c3ccccc32)cc1 the inhibition was -9.19%.
CN(C)S(=O)(=O)c1cccc(NC(=O)COC(=O)c2cc(=O)[nH]c(=O)[nH]2)c1 showed an inhibition of -5.88%.
CCc1nnc(NS(=O)(=O)c2ccc(N=Cc3c(C)[nH]n(-c4ccc(C)cc4)c3=O)cc2)s1 gave an inhibition of -3.52%.
Molecule CCOC(=O)N1CCN(C(=O)Cn2cnc3ccccc3c2=O)CC1 has an inhibition of -4.19%.
In the case of Cc1onc(-c2ccccc2)c1C(=O)N1CCOCC1, the inhibition is reported as 0.76%.
Molecule O=C(Cn1c(-c2cscn2)nc2ccccc21)Nc1ccc(Cl)cc1 has an inhibition of 16.4%.
CN1CCNC(=O)C1CC(=O)NCCC1=CCCCC1 (stereo unspecified) gave an inhibition of 4.58%.
